Laboratory results from paper PMC5540273 (PLoS ONE, 2017).

Tests used:
Settings in all cases: concentration: 1 μM,replicates: in singlicate; n = 1
DCAMKL2 = test system: T1, DCAMKL2
T1 construct: gene DCLK2

DCAMKL3 = test system: T2, DCAMKL3
T2 construct: gene DCLK3

DDR1 = test system: DDR1
DDR2 = test system: DDR2
DLK = test system: T3, DLK
T3 construct: gene MAP3K12

DMPK2 = test system: T4, DMPK2
T4 construct: gene CDC42BPG

DMPK = test system: DMPK
DRAK1 = test system: T5, DRAK1
T5 construct: gene STK17A

DRAK2 = test system: T6, DRAK2
T6 construct: gene STK17B

DYRK1A = test system: DYRK1A
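Further: KINOMEscan kinase panel screen.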

CC(=O)Nc1nc2cnc(Nc3cc(NC(=O)c4cccc(CC(C)(C)C#N)c4)ccc3C)nc2s1 was tested, and the “%Inh” value (DCAMKL2) was 5%, the “%Inh” value (DCAMKL3) was 0% and the “%Inh” value (DDR1) was 100%. For the same compound, the “%Inh” value (DDR2) was 97.2%, the “%Inh” value (DLK) was 26% and the “%Inh” value (DMPK2) was 2%. The “%Inh” value (DMPK) was 0%, the “%Inh” value (DRAK1) was 0% and the “%Inh” value (DRAK2) was 0%. The “%Inh” value (DYRK1A) was 0%.
In the case of CC(C(=O)NC1CCN(c2ccnc(Nc3ccc(F)cc3)n2)C1)c1ccc(Cl)cc1 (stereo not shown) [GSK1379713], the “%Inh” value (DCAMKL2) is reported as 12%, the “%Inh” value (DCAMKL3) is reported as 9% and the “%Inh” value (DDR1) is reported as 14%. For the same compound, the “%Inh” value (DDR2) was 11%, the “%Inh” value (DLK) was 19% and the “%Inh” value (DMPK2) was 0%. The “%Inh” value (DMPK) was 0%, the “%Inh” value (DRAK1) was 6% and the “%Inh” value (DRAK2) was 0%. The “%Inh” value (DYRK1A) was 10%.
With CSc1nccc(-c2c(-c3ccc(F)cc3)ncn2CCCN2CCOCC2)n1.Cl [SB-217146] the “%Inh” value (DCAMKL2) was 0%, the “%Inh” value (DCAMKL3) was 0% and the “%Inh” value (DDR1) was 0%. For the same compound, the “%Inh” value (DDR2) was 33%, the “%Inh” value (DLK) was 0% and the “%Inh” value (DMPK2) was 0%. For the same compound, the “%Inh” value (DMPK) was 0%, the “%Inh” value (DRAK1) was 0% and the “%Inh” value (DRAK2) was 0%. For the same compound, the “%Inh” value (DYRK1A) was 0%.
O=C(Nc1cccc(C(F)(F)F)c1)c1cccc(Oc2ccc3nccn3n2)c1 was tested, and the “%Inh” value (DCAMKL2) was 6%, the “%Inh” value (DCAMKL3) was 9% and the “%Inh” value (DDR1) was 97.1%. For the same compound, the “%Inh” value (DDR2) was 95.9%, the “%Inh” value (DLK) was 0% and the “%Inh” value (DMPK2) was 1%. The “%Inh” value (DMPK) was 13%, the “%Inh” value (DRAK1) was 0% and the “%Inh” value (DRAK2) was 0%. For the same compound, the “%Inh” value (DYRK1A) was 5%.
With C[C@@H]1CCN(C(=O)N2CCCC2)C[C@@H]1N(C)c1ncnc2[nH]ccc12 the “%Inh” value (DCAMKL2) was 0%, the “%Inh” value (DCAMKL3) was 99.8% and the “%Inh” value (DDR1) was 8%. The “%Inh” value (DDR2) was 0%, the “%Inh” value (DLK) was 8% and the “%Inh” value (DMPK2) was 0%. The “%Inh” value (DMPK) was 72%, the “%Inh” value (DRAK1) was 23% and the “%Inh” value (DRAK2) was 38%. The “%Inh” value (DYRK1A) was 0%.
For CCN1CCN(CCCC(=O)Nc2n[nH]c3nc(-c4ccc(O)cc4)c(Br)cc23)CC1 [SB-731579], the “%Inh” value (DCAMKL2) was 18%, the “%Inh” value (DCAMKL3) was 99.1% and the “%Inh” value (DDR1) was 38%. The “%Inh” value (DDR2) was 41%, the “%Inh” value (DLK) was 8% and the “%Inh” value (DMPK2) was 0%. For the same compound, the “%Inh” value (DMPK) was 89%, the “%Inh” value (DRAK1) was 44% and the “%Inh” value (DRAK2) was 0%. For the same compound, the “%Inh” value (DYRK1A) was 38%.
With Cc1ccc2c(-c3ccnc(Nc4ccc(C(F)(F)F)cc4)n3)cnn2n1 [GW819776] the “%Inh” value (DCAMKL2) was 0%, the “%Inh” value (DCAMKL3) was 0% and the “%Inh” value (DDR1) was 0%. For the same compound, the “%Inh” value (DDR2) was 4%, the “%Inh” value (DLK) was 0% and the “%Inh” value (DMPK2) was 9%. The “%Inh” value (DMPK) was 0%, the “%Inh” value (DRAK1) was 37% and the “%Inh” value (DRAK2) was 13%. The “%Inh” value (DYRK1A) was 37%.
With COC(=O)c1cccc(NC(=O)NC2CCN(c3ccnc(Nc4cc(OC)c(OC)c(OC)c4)n3)C2)c1 (stereo not shown) [GSK1379767] the “%Inh” value (DCAMKL2) was 0%, the “%Inh” value (DCAMKL3) was 0% and the “%Inh” value (DDR1) was 13%. For the same compound, the “%Inh” value (DDR2) was 55%, the “%Inh” value (DLK) was 61% and the “%Inh” value (DMPK2) was 27%. The “%Inh” value (DMPK) was 0%, the “%Inh” value (DRAK1) was 0% and the “%Inh” value (DRAK2) was 0%. The “%Inh” value (DYRK1A) was 0%.
C[C@@H]1CNc2c(sc3ccc4nc(-c5ccc(O)cc5)ccc4c23)C(=O)N1 was tested, and the “%Inh” value (DCAMKL2) was 0%, the “%Inh” value (DCAMKL3) was 54% and the “%Inh” value (DDR1) was 0%. The “%Inh” value (DDR2) was 16%, the “%Inh” value (DLK) was 0% and the “%Inh” value (DMPK2) was 0%. For the same compound, the “%Inh” value (DMPK) was 0%, the “%Inh” value (DRAK1) was 100% and the “%Inh” value (DRAK2) was 100%. The “%Inh” value (DYRK1A) was 98.9%.
With CN(c1ccccc1CNc1nc(Nc2ccc3c(c2)CC(=O)N3)ncc1C(F)(F)F)S(C)(=O)=O the “%Inh” value (DCAMKL2) was 0%, the “%Inh” value (DCAMKL3) was 94.8% and the “%Inh” value (DDR1) was 12%. The “%Inh” value (DDR2) was 0%, the “%Inh” value (DLK) was 19% and the “%Inh” value (DMPK2) was 0%. The “%Inh” value (DMPK) was 25%, the “%Inh” value (DRAK1) was 96.5% and the “%Inh” value (DRAK2) was 98.4%. The “%Inh” value (DYRK1A) was 28%.
In the case of CN(c1cccc(CNc2nc(Nc3ccc4c(c3)CC(=O)N4)ncc2C(F)(F)F)c1)S(C)(=O)=O, the “%Inh” value (DCAMKL2) is reported as 9%, the “%Inh” value (DCAMKL3) is reported as 86% and the “%Inh” value (DDR1) is reported as 43%. For the same compound, the “%Inh” value (DDR2) was 3%, the “%Inh” value (DLK) was 4% and the “%Inh” value (DMPK2) was 0%. For the same compound, the “%Inh” value (DMPK) was 0%, the “%Inh” value (DRAK1) was 99.4% and the “%Inh” value (DRAK2) was 97.5%. For the same compound, the “%Inh” value (DYRK1A) was 74%.
C[C@@H](Oc1cc(-n2cnc3cc(-c4cnn(C)c4)ccc32)sc1C(N)=O)c1ccccc1Cl [GSK580432] was tested, and the “%Inh” value (DCAMKL2) was 10%, the “%Inh” value (DCAMKL3) was 0% and the “%Inh” value (DDR1) was 42%. The “%Inh” value (DDR2) was 3%, the “%Inh” value (DLK) was 29% and the “%Inh” value (DMPK2) was 1%. The “%Inh” value (DMPK) was 45%, the “%Inh” value (DRAK1) was 6% and the “%Inh” value (DRAK2) was 15%. The “%Inh” value (DYRK1A) was 18%.
For CN1CCN(CCNc2nc3cc(Oc4ccc(NC(=O)Nc5cc(C(F)(F)F)ccc5F)cc4)ccc3[nH]2)CC1.Cl.Cl [GW768504], the “%Inh” value (DCAMKL2) was 10%, the “%Inh” value (DCAMKL3) was 0% and the “%Inh” value (DDR1) was 96.9%. For the same compound, the “%Inh” value (DDR2) was 99.2%, the “%Inh” value (DLK) was 0% and the “%Inh” value (DMPK2) was 10%. For the same compound, the “%Inh” value (DMPK) was 0%, the “%Inh” value (DRAK1) was 0% and the “%Inh” value (DRAK2) was 17%. The “%Inh” value (DYRK1A) was 0%.
In the case of C[C@@H](Oc1cc(-n2cnc3cc(-c4ccncc4)ccc32)sc1C(N)=O)c1ccccc1Cl [GSK479719], the “%Inh” value (DCAMKL2) is reported as 3%, the “%Inh” value (DCAMKL3) is reported as 0% and the “%Inh” value (DDR1) is reported as 0%. For the same compound, the “%Inh” value (DDR2) was 0%, the “%Inh” value (DLK) was 0% and the “%Inh” value (DMPK2) was 0%. The “%Inh” value (DMPK) was 0%, the “%Inh” value (DRAK1) was 0% and the “%Inh” value (DRAK2) was 0%. The “%Inh” value (DYRK1A) was 57%.
COc1cccc(OC)c1C(=O)Nc1cccc(-c2nn3ccccc3c2-c2ccnc(Nc3cccc(F)c3)n2)c1 [GSK361065] was tested, and the “%Inh” value (DCAMKL2) was 0%, the “%Inh” value (DCAMKL3) was 16% and the “%Inh” value (DDR1) was 99.3%. For the same compound, the “%Inh” value (DDR2) was 57%, the “%Inh” value (DLK) was 0% and the “%Inh” value (DMPK2) was 84%. For the same compound, the “%Inh” value (DMPK) was 2%, the “%Inh” value (DRAK1) was 12% and the “%Inh” value (DRAK2) was 12%. For the same compound, the “%Inh” value (DYRK1A) was 0%.
Cl.Nc1n[nH]c2cc(-c3ccccn3)ccc12 [GSK2189892] was tested, and the “%Inh” value (DCAMKL2) was 0%, the “%Inh” value (DCAMKL3) was 0% and the “%Inh” value (DDR1) was 16%. The “%Inh” value (DDR2) was 0%, the “%Inh” value (DLK) was 4% and the “%Inh” value (DMPK2) was 0%. For the same compound, the “%Inh” value (DMPK) was 0%, the “%Inh” value (DRAK1) was 37% and the “%Inh” value (DRAK2) was 0%. For the same compound, the “%Inh” value (DYRK1A) was 10%.
